From PubChem BioAssay AID2544 (Sanford-Burnham Center for Chemical Genomics, 2010)
The whole screen tested about 330,000 compounds, of which about 390 (0.12%) were called active. The full list was thinned out, with actives kept by preference. A number with no mark means an inactive call.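 How the source made its calls: active means inhibition reaching a set limit with compound at 10 µM in the primary screen (cut at about 35% in these data); inactive means the rest.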

Each molecule was assayed against Intestinal-type alkaline phosphatase (Homo sapiens) (UniProt P09923) (assay: human IAP inhibitors, primary screen, biochemical, luminescence, uHTS (AID 2544;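 further: plate controls were DMSO wells with enzyme for no effect and no-enzyme buffer wells for full effect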)). Conditions: purified IAP, CDP-Star luminescence, 30 min; at 10 µM; hits give high values.
Sequence of Intestinal-type alkaline phosphatase (Homo sapiens) (P09923 whole entry, looked up): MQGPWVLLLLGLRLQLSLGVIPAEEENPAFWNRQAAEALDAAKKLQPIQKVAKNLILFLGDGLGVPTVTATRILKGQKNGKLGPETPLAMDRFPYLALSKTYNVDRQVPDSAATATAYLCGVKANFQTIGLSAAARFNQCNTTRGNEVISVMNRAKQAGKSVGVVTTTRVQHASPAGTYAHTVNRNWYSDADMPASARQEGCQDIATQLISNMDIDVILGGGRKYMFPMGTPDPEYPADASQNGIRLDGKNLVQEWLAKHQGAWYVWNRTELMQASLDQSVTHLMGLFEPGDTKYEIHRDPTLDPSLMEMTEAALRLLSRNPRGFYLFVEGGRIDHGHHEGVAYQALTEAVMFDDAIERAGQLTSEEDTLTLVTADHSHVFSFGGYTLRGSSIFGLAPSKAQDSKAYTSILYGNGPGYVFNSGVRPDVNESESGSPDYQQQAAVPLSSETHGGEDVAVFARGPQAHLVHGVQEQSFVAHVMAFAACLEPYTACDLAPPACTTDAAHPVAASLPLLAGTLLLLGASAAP
CCCCC(=O)Nc1ccccc1N1CCN(c2ccc(F)cc2)CC1 gave an inhibition of -6.3%.
With COCCSc1nnc(NC(=O)CCS(=O)(=O)Cc2ccccc2)s1 the inhibition was 35.1% (active).
Work on Cn1c(SCc2nc3ccccc3s2)nnc1-c1ccc2c(c1)OCO2 yielded an inhibition of 16.7%.
For CCN(CC(=O)NCc1ccc(Cl)cc1)C(=O)c1c(C)noc1C, the inhibition was -14.3%.
FC(F)(F)c1ccnc(Oc2ccc(C3=NCCS3)cc2)c1 was tested, and the inhibition was 10.4%.
Work on COc1ccccc1C(=O)N(C1=NC(C)CS1)c1ccc(Cl)cc1 (stereo not drawn) yielded an inhibition of -3%.
For O=S(=O)(c1ccc(F)cc1)n1ccc(-c2cnc(-c3ccccc3)s2)n1, the inhibition was 5.2%.
Molecule COc1ccc(CNC(=O)CSc2n[nH]c(N)n2)cc1OC has an inhibition of 5.7%.
CS(=O)(=O)Nc1ccccc1C(=O)OCC(=O)NC1CC1 gave an inhibition of -0.7%.
With Cc1ccc(CNC(=O)c2cc(-c3ccccc3C)n(CC3CC(c4cccc([N+](=O)[O-])c4)=NO3)n2)cc1 (stereo not drawn) the inhibition was 17%.
For C/C(Cc1ccccc1)=N\NC(=O)CNC(=O)c1ccc2c(c1)OCCO2, the inhibition was 1.8%.
Cc1cccc(-c2nnc(SCC(=O)O)n2Cc2ccccc2)c1 gave an inhibition of -16.7%.
With Cn1c(=O)c2sccc2n(Cc2ccc(Br)cc2)c1=O the inhibition was 38.1% (active).
With CC1CN/C(=C\C(=O)c2ccc(Br)cc2)C(=O)N1 (stereo not drawn) the inhibition was -17%.
Work on Cc1ccc(-n2ncc3c(Nc4cccc(C(=O)O)c4)ncnc32)cc1 yielded an inhibition of 17.6%.
In the case of CSc1ccc(S(=O)(=O)Nc2cccc(F)c2)cc1, the inhibition is reported as 7%.
For COC(=O)c1ccc(COC(=O)c2cnccn2)cc1, the inhibition was 21.3%.
Cn1cnnc1Sc1ccc(S(C)(=O)=O)cc1[N+](=O)[O-] gave an inhibition of -11.6%.
Work on CC(NCCc1ccc(S(N)(=O)=O)cc1)C(=O)NCc1ccccc1 (stereo not drawn) yielded an inhibition of 8.3%.
Work on Cc1cc(C)c2c(Cn3ccnc3)cc(=O)oc2c1 yielded an inhibition of -7%.
Cc1ccc(S(=O)(=O)CCC(=O)OCC(=O)N(C)C2CCS(=O)(=O)C2)cc1 (stereo not drawn) gave an inhibition of -12.8%.
For CCNC(=S)N(CCc1c(C)[nH]c2ccc(C)cc12)Cc1ccco1, the inhibition was 3.7%.
With CN=C1SC(CC(=O)Nc2ccc(C(=O)O)cc2)C(=O)N1C (stereo not drawn) the inhibition was 15.6%.
CCCCc1nc(NCCN)c(C#N)c2c1CSC(C)(C)C2 gave an inhibition of 6.8%.
In the case of COC(=O)c1cc2c(ccn2C)n1C, the inhibition is reported as 15.7%.
With N#C/C(=C\c1ccc(O)c(O)c1)C(=O)NCc1ccccc1 the inhibition was 37.4% (active).
Molecule CCOC(=O)c1ccc(NC(=O)CCn2c(=O)oc3ccccc32)cc1 has an inhibition of -9.6%.
For O=c1[nH]c(/C=C\c2cccc(C(F)(F)F)c2)nc(O)c1[N+](=O)[O-], the inhibition was -10.6%.
In the case of COc1cccc(CNS(=O)(=O)c2csc(C(N)=O)c2)c1, the inhibition is reported as 13.3%.
O=C(NCCCc1ccccc1)C1CCC(CNc2c(N3CCCCC3)c(=O)c2=O)CC1 (stereo not drawn) gave an inhibition of -6.9%.
With O=c1c(/C=N/O)coc2ccc(Cl)cc12 the inhibition was 54.1% (active).
COc1ccc(-c2cn3ccc(C)cc3n2)cc1 gave an inhibition of -3.2%.
For C[N+]1(CCNC(=O)/C=N/O)CCCCC1, the inhibition was -34.9%.
CCOc1nnc(C)c2c(C)n(-c3cccc(Cl)c3)nc12 showed an inhibition of -4.1%.
In the case of O=C(CSc1nnc(CNC(=O)c2ccc(F)cc2)o1)Nc1ccc2c(c1)OCO2, the inhibition is reported as -13.1%.
With COC(=O)CSc1nnc(NC(=O)CCc2ccccc2)s1 the inhibition was -5.1%.
For CCc1cc(CNC(=O)CC2C(=O)NCCN2CC2CCCCC2)on1 (stereo not drawn), the inhibition was -7.8%.
O=C(c1cccs1)N1CCC(c2nc3ccccc3s2)CC1 gave an inhibition of 22.5%.
O=C(CNC(=O)c1cc(=O)[nH]c2ccccc12)Nc1ccc(F)c(F)c1 showed an inhibition of -5.1%.
Work on CCCC1C(c2ccccc2)C(C#N)(C#N)C2(C#N)CC1(N)NC2=O (stereo not drawn) yielded an inhibition of -3.9%.
In the case of O=C(NCCN1CCOCC1)[C@H](Cc1ccccc1)N1C(=O)c2ccccc2C1=O, the inhibition is reported as 41.1% (active).
With CS(=O)(=O)N(CC(=O)N1CCOCC1)c1cccc(Cl)c1Cl the inhibition was -16.2%.
For O=C(CSc1nccn1-c1cccc(F)c1)NC1CCCC1, the inhibition was 2.7%.
With Cc1cc(-c2nnc(SCC(=O)Nc3ccc(F)cc3)n2N)n[nH]1 the inhibition was -8.7%.
With COCCNC(=O)/C(C#N)=C/c1nc(N(C)C)n(-c2ccc(F)cc2)c1Cl the inhibition was 8.4%.
COc1cc2c(cc1OC)C(C(=O)NCc1ccco1)C1c3ccccc3CCN1C2=O (stereo not drawn) was tested, and the inhibition was -2.9%.
Molecule CC(C)(C)c1ccc(/C=C2\Oc3c(ccc(O)c3CN3CCN(CCO)CC3)C2=O)cc1 has an inhibition of 8.9%.
Cc1noc(C)c1COc1ccccc1C(=O)N(C)CC(=O)Nc1cccc(F)c1 gave an inhibition of -9.4%.
Molecule CN(CC(=O)Nc1cccc(F)c1)C(=O)C1CC(=O)N(CCc2ccccc2)C1 (stereo not drawn) has an inhibition of 2.5%.
Molecule COc1ccccc1C(=O)OCC(=O)Nc1cccc(S(=O)(=O)NC2=NCCCCC2)c1 has an inhibition of 19.2%.
Molecule O=C(NNC1=C(C(=O)C(F)(F)F)CCC1)c1ccncc1 has an inhibition of -34.2%.
Work on CC(C)(C)c1ccc(SCCc2ccncc2)cc1 yielded an inhibition of -36.5%.
Molecule COc1ccc(C(C#N)N2N=C(C)CC2(C)C)cc1 (stereo not drawn) has an inhibition of -6.2%.
With COc1cc([N+](=O)[O-])ccc1NC(=S)N1CCN(c2ccccn2)CC1 the inhibition was 6.4%.
Molecule OCCC#Cc1ccc(CN2CCN(Cc3ccsc3)C(CCO)C2)cc1 (stereo not drawn) has an inhibition of 12.2%.
For COc1ccccc1C(CNC(=O)c1ccc(C)c(S(=O)(=O)N2CCCCC2)c1)N(C)C (stereo not drawn), the inhibition was -3.4%.
In the case of CC(=O)Nc1ccc(S(=O)(=O)N2CCN(S(=O)(=O)c3cccs3)CC2)cc1, the inhibition is reported as 1.1%.
COc1cccc(-n2c(=O)c3c(C)c(C(=O)N(C)C)sc3n(CC(=O)NCCc3ccc(OC)c(OC)c3)c2=O)c1 was tested, and the inhibition was -1.6%.
In the case of CCC(C)C(=O)Nc1ccccc1N1CCN(c2ccc(F)cc2)CC1 (stereo not drawn), the inhibition is reported as 42.4% (active).
In the case of COc1ccc(C2=Nc3cc(C)ccc3OC2)cc1, the inhibition is reported as 41.5% (active).
Molecule O=C(CN1C(=O)NC(Cc2c[nH]c3ccccc23)C1=O)Nc1ccccc1C(F)(F)F (stereo not drawn) has an inhibition of -22.4%.
O=C(NC1=NCCS1)[C@H](Cc1ccccc1)N1C(=O)c2ccccc2C1=O was tested, and the inhibition was 4.4%.
With COC(=O)C(C)Sc1ccc2nnc(-c3cccc(F)c3)n2n1 (stereo not drawn) the inhibition was -8.4%.
For CCc1cc2c(=O)c(-c3ccon3)c(N)oc2cc1OC, the inhibition was 6.6%.
Cc1c(NC(=O)CN2C(=O)C(=O)N(Cc3ccccc3)C2=O)c(=O)n(-c2ccccc2)n1C gave an inhibition of 8.1%.
For COc1ccc(/C=C2\N=C3CCCN3C2=O)cc1, the inhibition was 7.3%.
For O=C(NCc1ccc2c(c1)OCO2)C1CCCN(S(=O)(=O)c2cccs2)C1 (stereo not drawn), the inhibition was 17.9%.
Molecule CCOC(=O)c1[nH]cnc1C(=O)NC1CCCCC1 has an inhibition of -28.7%.
Work on O=C(NCc1ccco1)c1ccc(Cn2c(=O)c3sccc3n(Cc3ccc(F)cc3)c2=O)cc1 yielded an inhibition of 1.3%.
For COc1ccc(N2CCN(C(=O)COC(=O)c3cccc(S(=O)(=O)Nc4ccccc4OC)c3)CC2)cc1, the inhibition was 9.2%.
With CC1(C)NC(=O)N(CCCCSc2ccc(Cl)cc2)C1=O the inhibition was -0.2%.
Molecule Cc1c(C(=O)OC(C)C)sc(NC(=O)c2cccnc2)c1C#N has an inhibition of -1.7%.
CCOC(=O)COc1cc(OCC(=O)OCC)c2c(=O)cc(-c3ccccc3)oc2c1 showed an inhibition of -22.1%.
CCOCCCN(C(=O)Cn1nnc(-c2ccc(OC)c(OC)c2)n1)C(CC)C(=O)NC1CCCC1 (stereo not drawn) showed an inhibition of -21.9%.
For Cc1ccc(Cn2c(=N)c(S(=O)(=O)c3ccc(C)cc3)cc3c(=O)n4ccccc4nc32)cc1, the inhibition was -7.4%.
NC(N)=Nc1nc2ccc(Br)cc2c(=O)[nH]1 gave an inhibition of -7.7%.
CCN(C(=O)COC(=O)Cc1c(F)cccc1Cl)c1c(N)n(Cc2ccccc2)c(=O)[nH]c1=O gave an inhibition of -9.2%.
CC(=O)c1ccc(N2CCN(CC(=O)Nc3ccccc3N3CCOCC3)CC2)cc1 gave an inhibition of 6.2%.
Cc1csc(NC(=O)CSc2nc(=O)n(CCCN(C)C)c3c2CCC3)n1 showed an inhibition of 6.4%.
Work on CC(=O)c1cccc(NC(=O)C2CCCN2S(=O)(=O)c2cccc3nsnc23)c1 (stereo not drawn) yielded an inhibition of 18.3%.
O=C(COC(=O)Cc1c[nH]c2ccccc12)NCCc1ccccc1 gave an inhibition of 14.4%.
Molecule CCOC(=O)N1CCN(S(=O)(=O)c2cc3c(cc2C)NC(=O)CO3)CC1 has an inhibition of -3.7%.
With CCCC(C(=O)NCc1ccco1)N(C(=O)CNS(=O)(=O)c1ccccc1)C1CCCC1 (stereo not drawn) the inhibition was -14.9%.
In the case of CC1(C)O[C@@H]2[C@H](O1)[C@@H](COS(=O)(=O)O)O[C@H]2n1cnc2c(=O)[nH]cnc21, the inhibition is reported as -9%.
CSC1=NC2(C)CCCCC2C12C=CC(=O)C=C2 (stereo not drawn) was tested, and the inhibition was 12.2%.
Molecule O=C(/C=C/c1cccc(C(F)(F)F)c1)N1CCN(c2ccccn2)CC1 has an inhibition of -1.3%.
For c1ccc(-c2nnc3n2NC(c2ccc4c(c2)OCO4)S3)cc1 (stereo not drawn), the inhibition was -10.6%.
COc1cccc(CN(C)CC2CCCN(CCc3ccc(Cl)cc3)C2)c1OC (stereo not drawn) gave an inhibition of -36.9%.
For CC(=O)c1ccc(NC(=O)C2CCCN2S(=O)(=O)c2cccs2)cc1 (stereo not drawn), the inhibition was 37.2% (active).
Work on Cc1ccc(-n2c(C)nnc2SCC(=O)NC2CC2)cc1 yielded an inhibition of -12.6%.
In the case of COc1nnc(-c2ccc(C)c(S(=O)(=O)N(C)C)c2)c2ccccc12, the inhibition is reported as 1.6%.
In the case of Cc1cc(Cl)c2oc(C(=O)N3CCC(O)(c4ccccc4)CC3)c(C)c2c1, the inhibition is reported as -10.6%.
CC#CC[N+](C)(C)CCCCCC gave an inhibition of 6.2%.
